D1 PAM – enhances dopamine response at the human D1 receptor | P21728 | HEK293 TREx D1 cells, calcium flux, dopamine EC20 potentiation | potentiation, % at 10 µM | 360,000 tested, 0.036% active; in the data active = potentiation above about 30%
Target sequence (P21728 whole entry, looked up): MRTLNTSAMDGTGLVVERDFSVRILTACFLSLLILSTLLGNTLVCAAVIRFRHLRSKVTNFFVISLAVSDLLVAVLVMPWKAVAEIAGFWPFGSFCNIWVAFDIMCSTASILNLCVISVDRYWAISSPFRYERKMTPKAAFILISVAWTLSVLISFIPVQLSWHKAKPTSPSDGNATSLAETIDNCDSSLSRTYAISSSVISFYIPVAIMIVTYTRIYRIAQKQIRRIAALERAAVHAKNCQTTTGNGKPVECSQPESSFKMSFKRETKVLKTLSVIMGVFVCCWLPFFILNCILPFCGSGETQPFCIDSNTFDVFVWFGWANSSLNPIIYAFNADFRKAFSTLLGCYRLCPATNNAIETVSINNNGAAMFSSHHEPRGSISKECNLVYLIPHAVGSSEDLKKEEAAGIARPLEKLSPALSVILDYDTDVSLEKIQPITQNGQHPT
D1 antagonist – human D1 dopamine receptor antagonism; 360,000 tested, 3.2% active; activity change, negative = inhibition, % at 10 µM; HEK293 TREx D1 cells, calcium flux, dopamine EC80; stronger effect = lower value; P21728; in the data active = activity change below about -30%
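Inducible Hek293 Trex D1 cells (tetracycline, overnight, 30 C). Calcium dye 30–90 min RT. Antagonist mode: EC80 dopamine added after 180 s compound read.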
TRHR enhancer – allosteric enhancers of human TRH receptor. TRHR cells, fluo-8 calcium fluorescence, EC20 TRH enhancement. 360,000 tested, 0.66% active. P34981. enhancement, % at 2 µM; in the data active = enhancement above about 30%
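TRHR-expressing cells loaded with fluo-8 calcium dye were read kinetically (ex 480/em 530) during compound addition, then stimulated with an EC20 of TRH (10 nM final). Enhancement of the Gq-mediated intracellular calcium response was scored.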
D1 agonist – human D1 receptor agonism. P21728. HEK293 T-REx D1 cells, calcium flux, agonist mode. activation, % at 2 µM. 360,000 tested, 1% active
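Tetracycline-induced HEK293 TREx D1 cells, force-coupled to calcium signalling, were dye-loaded with a no-wash calcium kit. Compound was pin-added after a 10 s baseline. Fluorescence was read kinetically at 1 cycle/s for 180 s, with calcium rises flagged as agonism.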
TRHR ag – TRH receptor (human) agonism; activation, % at 2 µM; TRHR cells, calcium flux fluo-8, FDSS agonist mode; 360,000 tested, 0.18% active; AID 493084; P34981
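Read-out: compound-evoked intracellular calcium rise in TRHR cells, fluo-8 dye, kinetic FDSS fluorescence at 1 s/cycle following a 10-cycle baseline. Cells cultured overnight before dye loading (30 min–1.5 h, RT).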
Large screens that a line does not name were inactive; ! = not confirmed by another sample. In the library only some 4.7% were active in any assay of this set; here they are far more common. Rule as the data show it, unless noted: active = activation above about 30%; inactive = the rest.

O=C1C(=O)N(c2cccc(Cl)c2)C(c2ccccc2[N+](=O)[O-])/C1=C(\O)c1ccccc1 (configuration not stated)	D1 antagonist -51
Cc1ccc(C(=O)NCCCNC(=O)COc2ccc(Cl)c(C)c2)cn1	D1 antagonist -39.5
CC(=O)Nc1ccc(N2CCc3c(C)c(C#N)c4nc5ccccc5n4c32)cc1	D1 agonist 47
Nc1[nH]n2c(=O)c3c(nc2c1N=Nc1ccc(Cl)cc1)CCCC3	D1 antagonist -49.8
CCNc1cc(S(=O)(=O)C(F)(F)F)ccc1N	D1 antagonist -38
O=C1/C(=C\c2ccc(O)cc2)SC(=S)N1Cc1ccccc1	none
CCc1noc(C)c1C(=O)N1CCN(S(=O)(=O)c2cccs2)CC1	none
CCOc1cc(CNCCc2ccc(S(N)(=O)=O)cc2)ccc1OCc1ccccc1	D1 antagonist -45, D1 agonist 35
COc1ccc(-c2cc3ccccc3nc2N)cc1OC	D1 antagonist -38
O=C1CNC(=S)N1C1CCCCCC1	none
CCOC(=O)C1CCN(CC(C)(C)NS(=O)(=O)c2ccc(Cl)cc2)CC1	D1 antagonist -31.3
COc1ccc(OC)c(C2=NS(=O)(=O)N(C)C(C(=O)NCc3cccs3)=C2)c1	D1 agonist 40.9
Cc1ccc(SCc2ccc(C(=O)Nc3ccccc3C(=O)NC(C)C)cc2)cc1	none
Cc1ccc(CNC(=O)c2ccc(NS(=O)(=O)c3cccs3)cc2)cc1	none
CCN(Cc1ccccc1)S(=O)(=O)c1ccc(C(=O)N(CCCN(C)C)c2nc3cc4c(cc3s2)OCCO4)cc1	D1 antagonist -41.5
Cc1ccc(C)c(N2CCN(C(=O)C3CCN(C(=O)c4cc5sccc5n4C)CC3)CC2)c1	D1 antagonist -65
CCOc1ccccc1OCC(=O)Nc1cc(S(=O)(=O)N2CCCCC2)ccc1N1CCN(CC)CC1	D1 antagonist -36
COC(=O)c1cc(NC(=O)c2ccc(-c3ccccc3)cc2)ccc1Cl	none
O=C(O)/C=C/c1ccc([N+](=O)[O-])o1	none
C/C(=N/NC(=O)c1cc(-c2ccc(Br)s2)[nH]n1)c1ccco1	D1 antagonist -46
Cc1cc(C)c(NC(=O)c2cc(=O)c3ccccc3o2)c(C)c1	none
COc1ccccc1N1CCN(/N=C/c2ccccc2C(=O)O)CC1	D1 antagonist -50
O=C(NCCCn1ccnc1)c1cc2ccccc2oc1=O	none
O=S(=O)(NCCc1csc2nc(-c3ccc(Cl)cc3)nn12)c1ccc(Oc2ccccc2)cc1	none (no result: D1 antagonist)
Cc1ccccc1Cn1c2ccccc2c2cnn(CC(=O)NC(C)CCc3ccccc3)c(=O)c21 (configuration not stated)	none
Fc1ccc(CCNC(=S)Nc2ccc(F)c(Cl)c2)cc1	D1 antagonist -31.7
COc1ccc(CNC(=O)C(c2ccco2)N(C(=O)Cc2cccs2)c2cccnc2)cc1 (configuration not stated)	D1 antagonist -35
O=S(=O)(O)c1nnc2sc3ccccc3n12	D1 antagonist -35.6
Cc1ccc(CC(=O)Nc2c(C(=O)N3CCN(c4ccccc4)CC3)oc3ccccc23)cc1	none
COc1ccc(/C=C2\SC(=S)N(C(C)C(=O)NC3C=CS(=O)(=O)C3)C2=O)cc1 (configuration not stated)	none
O=C(CNC(=S)N(Cc1ccc(F)cc1)C1CCCCC1)NCC1CCCO1 (configuration not stated)	none
COC(=O)c1cc(CNC(=O)c2ccccc2Cl)ccc1OC	D1 antagonist -30.3
O=C(CSCc1ccccc1Cl)Nc1ccc2c(c1)OCCO2	D1 antagonist -36
O=C1C(c2ccc(F)cc2)N(CCc2ccc(Cl)cc2)C(=O)CN1C1CCCCCC1 (configuration not stated)	none
COc1cc(F)c(S(=O)(=O)N2CCN(S(=O)(=O)c3ccc4c(c3)OCCO4)CC2)c(F)c1	none
Cc1ccc(N(Cc2ccccc2)C(=O)c2cc(S(=O)(=O)N3CCOCC3)ccc2N2CCCC2)cc1	none
COc1cccc(CNC(=O)c2cccc(NC(=O)C3=C(C)OCCS3)c2)c1	D1 antagonist -40.1
CCCCc1nn2c(=O)cc(COC(=O)c3ccccc3NC(=O)c3ccccc3OC)nc2s1	none
CCC1=C(c2ccc(C)cc2)S(=O)(=O)N=C1N1CCC(C(=O)NCc2ccc(C)cc2)CC1	D1 antagonist -38.7
Cc1ccc(NC(=O)COc2ccccc2)cc1S(=O)(=O)N1CCCCCC1	none
COc1cc(OC)c2c(-c3ccccc3)cc(=O)oc2c1C(CC(=O)N1CCOCC1)c1ccc2c(c1)OCO2 (configuration not stated)	D1 antagonist -60.4
CCCCn1c(N)c(N(CC(C)C)C(=O)c2ccc(N3C(=O)c4ccccc4C3=O)cc2)c(=O)[nH]c1=O	none
CC(=O)Nc1ccc(NC2=C(Cl)C(=O)c3ccccc3C2=O)cc1	D1 antagonist -58
Cc1ccc(C)c(NC(=O)CSc2nc(=O)n(CCN3CCOCC3)c3c2CCC3)c1	none (no result: D1 antagonist)
CC(=O)c1[nH]c(C)c(C(=O)NCc2ccc(Cl)cc2)c1C	D1 agonist 38.8
OCc1ccccc1OCCCN1CCC(Cc2ccccc2)CC1	D1 antagonist -39
CC(=O)c1cccc(NC(=O)CN(C)Cc2ccc(OC(F)F)cc2)c1	D1 antagonist -34.7
NC(=O)c1ccccc1NS(=O)(=O)c1ccc2c(c1)OCCO2	D1 antagonist -36
Cc1c(C(=O)OCC(=O)N2CC(C)CC(C)C2)oc2ccccc12 (configuration not stated)	none
Cn1cc(S(=O)(=O)CC(=O)N2CCCc3ccccc32)c2ccccc21	D1 antagonist -84 (no result: D1 PAM)
COc1ccc(CNC(=O)C2CCN(S(=O)(=O)c3ccc4c(ccn4C)c3)CC2)cc1	D1 antagonist -35
CC1=Nc2cc(C(=O)NCc3ccccc3Cl)ccc2Sc2c(C)ccc(C)c21	none
Cc1ccc(C)c(N2CCN(C(=O)C(C)n3nc(C)c4sc5ccccc5c4c3=O)CC2)c1 (configuration not stated)	none
O=C(Nc1ccc2sccc2c1)c1cccc(N2C(=O)CCC2=O)c1	none
COc1ccc(OC(=O)c2nc(SCc3ccc(C)cc3)ncc2Cl)cc1	none
CCOC(=O)C1=C(N)Oc2c(oc(CO)cc2=O)C1c1ccc(Cl)cc1 (configuration not stated)	none
O=C(Nc1ccc(Br)cc1)c1ccco1	D1 antagonist -42
c1ccc(CCNc2ncnc3c2cnn3-c2ccccc2)cc1	none
Cc1nc(N)nc(N)c1/C=C/C(C)(C)c1ccc(Cl)cc1	D1 agonist 38.2
CCc1ccc2[nH]c(=O)c(C(c3nnnn3Cc3ccc(OC)cc3)N3CCOCC3)cc2c1 (configuration not stated)	D1 antagonist -44
CCn1cc(NC(=O)Nc2ccccc2C(=O)OC)c(C(N)=O)n1	none
S=C(NCCc1c[nH]c2ccccc12)NC1CC1	TRHR enhancer 32
S=C(NCC1CCCO1)Nc1ccc(Nc2ccccc2)cc1 (configuration not stated)	D1 antagonist -34.1
CCN(CC(=O)Nc1c(F)cccc1F)C(=O)CSc1ccccc1	none
Cc1ccccc1CN(C)CC(=O)Nc1cccc(S(=O)(=O)N(C)c2ccccc2)c1	D1 antagonist -41
CCOc1ccccc1C(=O)NCC(=O)N(C)Cc1cccnc1	none
O=c1[nH]c(SCc2ccccc2F)nc2ccccc12	none

Screening data from PubChem.
